# Test results published in PubChem BioAssay (Tox21).
# Several values for one entry are separate records, joined by “and”; a condition that tells them apart may be missing. Identical values can stand only once. Inconclusive results are not listed. Where a call stands in place of a potency, no number is given. Some structures have more than one record in an assay (separate samples or runs), and their calls can disagree. Activity calls are given as the source filed them. Unless noted, calls follow the shape of the dose curve; as a rule, active = well fitted curve in the direction sought with a large enough effect in the repeat runs; inconclusive = weak or mixed curves; inactive = no such curve, though single readings can be large; an effect the other way counts as inactive or inconclusive.
# Assays:
# [1] = qHTS assay to identify small molecule agonists of the hypoxia (HIF-1) signaling pathway - cell viability counter screen (AID 1224844; calls by dose curve; also: nearly all actives have a fitted effect of over 50% in size; also: potency is read from the fitted curve at half-maximal effect)
# Procedure, shortened: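 HRE-bla ME-180; 0.5% dFBS; cpd 17 h, 37C, 5% CO2; CellTiter-Glo lum., 30 min RT, post-FRET read, same wells.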
# [2] = qHTS assay to identify small molecule agonists of H2AX (AID 1224845; active = well fitted activation curve with a large enough effect in the signal ratio in the repeat runs, not every such curve was filed as active; the % refers to the signal ratio; also: potency is read from the fitted curve at half-maximal effect)
# Procedure, shortened: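 Wild-type CHO-K1 cells, plated overnight, exposed 3hr at 37C to 15 concentrations (0.76% DMSO final). Lysed, then HTRF anti-pH2AX (S139) cryptate and anti-H2AX-d2 antibodies, 24 hr room temperature; 665/620 nm emission read.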
# [3] = qHTS assay to identify small molecule agonists of the hypoxia (HIF-1) signaling pathway (AID 1224846; active = well fitted activation curve with a large enough effect in the signal ratio in the repeat runs, not every such curve was filed as active; the % refers to the signal ratio)
# Procedure, shortened: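 Reporter induction in HRE-bla ME-180 cells is taken as agonism: cells sit 5 hrs after plating, receive compounds or DMSO only, incubate 17 hrs at 37C under 5% CO2, and are loaded with CCF4-AM for beta-lactamase FRET measurement.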
# [4] = qHTS assay to identify small molecule agonists of H2AX - cell viability counter screen (AID 1224847; calls by dose curve; also: nearly all actives have a fitted effect of over 30% in size; also: potency is read from the fitted curve at half-maximal effect)
# Procedure, shortened: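 CHO-K1 cells plated overnight at 37C, then exposed 3 h at 37C to compounds at 15 concentrations (0.76% DMSO final). Viability by CellTiter-Glo luminescence after 30 min at room temperature.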
# [5] = qHTS RealTime-Glo MT Cell Viability Assay in HepG2 cells - 24 hour (AID 1224867); also: nearly all actives have a fitted effect of over 50% in size; also: potency is read from the fitted curve at half-maximal effect
# Procedure, shortened: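 Luminescence read-out: viable HepG2 cells reduce a prosubstrate to a NanoLuc substrate, giving a signal proportional to live cell number. Reads taken at 0, 8, 16, 24, 32 and 40 h of compound exposure at 37 C.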
# [6] = A CellTox Green Cytotoxicity Assay to monitor cytotoxicity in HEK293 cells - 0 hour (AID 1224869); also: nearly all actives have a fitted effect of over 50% in size; also: potency is read from the fitted curve at half-maximal effect
# Procedure, shortened: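 Tox21 screen in HEK293: membrane-impermeant cyanine dye fluoresces on binding dead-cell DNA; compound pinned 5 h post-seeding, plates held at 37 C, signal read repeatedly through 40 h.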
# [7] = qHTS RealTime-Glo MT Cell Viability Assay in HepG2 cells - 40 hour (AID 1224870); also: nearly all actives have a fitted effect of over 50% in size; also: potency is read from the fitted curve at half-maximal effect
# Procedure, shortened: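 HepG2 cells (600/well) mixed with RealTime-Glo MT reagent, settled 5 h at 37 C/5% CO2 before compound addition. Nonlytic NanoLuc luminescence from viable-cell prosubstrate reduction read repeatedly during 40 h treatment at 37 C.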
# [8] = qHTS assay to identify small molecule antagonists of the estrogen related receptor (ERR) signaling pathway from Tox21 library (AID 1224848); also: nearly all actives have a fitted effect of over 50% in size; also: potency is read from the fitted curve at half-maximal effect
# Procedure, shortened: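 Quantitative high-throughput format: ERR reporter cells (2,000/well) pre-incubated 6 h, treated 18 h at 37 C with compounds in DMSO alongside positive and negative controls, then read by ONE-Glo luminescence.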
# [9] = qHTS assay to identify small molecule agonists of the estrogen related receptor (ERR) signaling pathway from Tox21 library (AID 1224849; calls by dose curve; also: nearly all actives have a fitted effect of over 15% in size); details: ERR reporter cell line, ONE-Glo luciferase, 18 h
# Procedure, shortened: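 Tox21 compounds tested for ERR agonism in an NTP reporter cell line: 18 h treatment at 37 C, then ONE-Glo luminescence.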
# [10] = qHTS RealTime-Glo MT Cell Viability Assay in HEK293 cells - 32 hour (AID 1224868); also: nearly all actives have a fitted effect of over 50% in size; also: potency is read from the fitted curve at half-maximal effect
# Procedure, shortened: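 Nonlytic real-time viability readout: viable cells convert prosubstrate to NanoLuc substrate, giving luminescence proportional to live cell number. HEK293, 600 cells/well, compound added after 5 h, continuous culture at 37 C.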
SMILES,Potency [1],Potency [2],outcome [3],Potency [4],Potency [5],Potency [6],Potency [7],Potency [8],"activity change, positive = activation ([9]; at 92.4 µM (top of the series))",Potency [10],"activity change, positive = activation ([9]; at 42.5 µM (top of the series))"
CC[N+](CC)(CC)CC,inactive,inactive,inactive,inactive,inactive,inactive,inactive,–,–,–,–
O=c1nc(O)n(Cl)c(=O)n1Cl,inactive,inactive,–,inactive,inactive,inactive,–,inactive,9.16% (inactive) and 1.98% (inactive) and 3.37% (inactive),–,–
Nc1ccc(Cl)cc1,inactive,inactive,inactive,inactive,inactive,inactive,–,–,–,inactive,–
CCCC[n+]1ccccc1,inactive,inactive,–,inactive,inactive,inactive,inactive,–,–,inactive,–
Cc1cc(Cl)ccc1N,inactive,inactive,–,inactive,inactive,inactive and 38.9 µM (active),–,–,–,inactive,–
COCC(=O)N(c1c(C)cccc1C)C(C)C(=O)OC (stereo not given),inactive,inactive,–,inactive,inactive,inactive,–,inactive,1.31% (inactive) and 1.04% (inactive),inactive,5.38% (inactive)
CCCCCCCCn1cc[n+](C)c1,inactive,inactive,–,56.3 µM (active) and 80 µM (active) and 90.5 µM (active),inactive,inactive,–,–,–,3.86 µM (active) and 3.12 µM (active) and 3.93 µM (active),–
CCNc1nc(Cl)nc(NCC)n1,55.2 µM (active) and inactive,inactive,–,inactive,inactive,inactive,inactive,inactive,-3.33% (inactive) and -18.8% (inactive),inactive,-12% (inactive)
COc1ccccc1N,inactive,inactive,inactive,inactive,inactive,inactive,inactive,inactive,8.48% (inactive) and 0.539% (inactive) and 1.9% (inactive),inactive,–
COc1ccc(N)cc1,inactive,99.1 µM (active) and 89.8 µM (active),inactive,inactive,inactive,inactive,–,–,–,–,–
COP(=O)(OC)C(O)C(Cl)(Cl)Cl (stereo not given),inactive,inactive,–,inactive,inactive,inactive,–,inactive,-17% (inactive) and -12.3% (inactive),–,0.23% (inactive)
O=[N+]([O-])c1ccccc1O,inactive,inactive,–,inactive,inactive,inactive,–,inactive,2.74% (inactive) and 26.9% (inactive) and 8.3% (inactive),–,–
CCCCCCCCCCCCCC[P+](CCCCCC)(CCCCCC)CCCCCC,11 µM (active) and 17.5 µM (active) and inactive,inactive,inactive,16 µM (active) and 28.6 µM (active) and 4 µM (active),9.82 µM (active) and 19.7 µM (active) and inactive,inactive,11 µM (active) and 22.1 µM (active) and inactive,–,–,–,–
O=C(O)C(Cl)(Cl)Cl,inactive,inactive,–,inactive,inactive,inactive,–,–,–,inactive,–
O=C(O)C(Cl)Cl,inactive,inactive,inactive,inactive,inactive,inactive,–,–,–,–,–
O=[N+]([O-])O,inactive,inactive,inactive,inactive,inactive,inactive,–,–,–,–,–
C[C@]12CCC(=O)C=C1CC[C@@H]1[C@@H]2CC[C@]2(C)C(=O)CC[C@@H]12,inactive,88.3 µM (active),–,inactive,inactive,inactive,–,42.5 µM (active) and 54.5 µM (active),-46.4% (inactive) and -41% (inactive),27.1 µM (active) and inactive,-23.4% (inactive)
CCn1cc[n+](C)c1C,inactive,inactive,–,inactive,inactive,inactive,–,–,–,inactive,–
O=c1[nH]c(=O)n(Cl)c(=O)n1Cl,inactive,inactive,–,inactive,inactive,inactive,–,inactive,2.32% (inactive) and 2.59% (inactive) and 1.02% (inactive),–,–
CC(Cl)(Cl)C(=O)O,inactive,inactive,inactive,inactive,inactive,inactive,–,–,–,–,–
O=C(O)c1nc(Cl)ccc1Cl,inactive,inactive,–,inactive,inactive,inactive,–,–,–,inactive,–
Nc1ccccc1,inactive,inactive,inactive,inactive,inactive,inactive,–,–,–,inactive,–
O=C(O)c1ccccc1O,inactive,inactive,–,inactive,inactive,inactive,inactive,–,–,inactive,–
CCCC[n+]1cccc(C)c1,inactive,inactive,inactive,inactive,inactive,inactive,–,–,–,–,–
OCCOc1ccccc1,inactive,inactive,–,inactive,inactive,inactive,–,inactive,-33.2% (inactive) and 4.84% (inactive),–,7.59% (inactive)
O=P1(N(CCCl)CCCl)NCCCO1 (stereo not given),inactive,inactive,–,inactive,inactive,inactive,–,inactive,-1.25% (inactive) and 0.0597% (inactive),–,-7.16% (inactive)
COP(=O)(OC)OC=C(Cl)Cl,inactive,inactive,inactive,inactive,inactive,inactive,inactive,–,–,–,–
O=S(=O)(O)O,inactive,inactive,inactive,inactive,inactive,inactive,inactive,–,–,inactive,–
